# Data reported in PubChem BioAssay (NCI).
# About 79,000 compounds went through this panel and 15% of them were active in at least one assay; those are over-represented in the sample as a whole. Unmarked numbers belong to inactive results. Activity calls are given as the source filed them. No stated cut-off is given here; in the data, active means growth inhibition above about 70%; inactive means the rest.
# Experiments:
# [1] = NCI Yeast Anticancer Drug Screen. Data for the rad50 strain (AID 155);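 further: 0% = growth of vehicle-only cultures of the same strain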; settings: S. cerevisiae rad50 strain growth inhibition, active compounds read high
# Method in brief: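 Vehicle-treated cultures provide the reference for the growth inhibition reported for compound-exposed, repair-deficient yeast.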
# [2] = NCI Yeast Anticancer Drug Screen. Data for the mec2-1 strain (AID 157); settings: S. cerevisiae mec2-1 strain, active compounds read high
# Method in brief: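 Readout is yeast growth inhibition, normalised to vehicle-treated controls, in the mec2-1 strain exposed to compound.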
# [3] = NCI Yeast Anticancer Drug Screen. Data for the sgs1 mgt1 strain (AID 161);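 further: 0% = growth of cultures given vehicle only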; settings: S. cerevisiae sgs1 mgt1 strain, active compounds read high
# Method in brief: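 Yeast cells carrying a defined DNA-repair defect were exposed to test compounds. Growth inhibition was measured relative to vehicle-treated controls.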
# [4] = NCI Yeast Anticancer Drug Screen. Data for the cln2 rad14 strain (AID 165);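 further: 0% = growth equal to vehicle treated cultures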; settings: S. cerevisiae cln2 rad14 strain, active compounds read high
# Method in brief: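 Relative to vehicle controls, growth inhibition of compound-treated cln2 rad14 yeast was recorded.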
# [5] = NCI Yeast Anticancer Drug Screen. Data for the bub3 strain (AID 167); settings: S. cerevisiae bub3 mutant strain, active compounds read high
# Method in brief: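 Mutant yeast screening strain plus compound; vehicle-treated cultures serve as the 0% inhibition reference.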
# [6] = NCI Yeast Anticancer Drug Screen. Data for the mlh1 rad18 strain (AID 175); settings: S. cerevisiae mlh1 rad18 strain growth inhibition, active compounds read high
# Method in brief: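 Test agents were incubated with a yeast strain of defined genotype (DNA damage repair defect). Inhibition of growth was derived by comparison with vehicle-exposed cultures.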
# [7] = at 5.0 µM (retest, dose inferred, filed as 0.5)
# [8] = at 50.0 µM (retest, dose inferred, filed as 5.0)
SMILES,"growth inhibition [1, 7]","growth inhibition [1, 8]",growth inhibition ([1]; at 50.0 µM),"growth inhibition [2, 7]","growth inhibition [2, 8]",growth inhibition ([2]; at 50.0 µM),"growth inhibition [3, 7]","growth inhibition [3, 8]",growth inhibition ([3]; at 50.0 µM),"growth inhibition [4, 7]","growth inhibition [4, 8]",growth inhibition ([4]; at 50.0 µM),"growth inhibition [5, 7]","growth inhibition [5, 8]",growth inhibition ([5]; at 50.0 µM),"growth inhibition [6, 7]","growth inhibition [6, 8]",growth inhibition ([6]; at 50.0 µM)
O=[N+]([O-])/C(=C/c1ccccc1)c1ccccc1,99% (active),99% (active),99.6% (active),100% (active),99% (active),99.7% (active),99% (active),97% (active),99.7% (active),99% (active),99% (active),98.7% (active),100% (active),99% (active),99.5% (active),99% (active),99% (active),99.5% (active)
COC(=O)Nc1nc2ccc(C3(c4ccc(F)cc4)OCCO3)cc2[nH]1,25%,51%,-6.5%,9%,67%,35%,20%,55%,79% (active),11%,36%,56.2%,22%,72% (active),84.1% (active),18%,76% (active),80% (active)
CC1=C(Cl)C[C@@H](/C(C)=C\Cl)O[C@@]1(O)C(Br)Br,31%,92% (active),91.8% (active),24%,94% (active),93.4% (active),40%,93% (active),93.5% (active),20%,90% (active),91.2% (active),40%,91% (active),92.3% (active),65%,92% (active),15.1%
Oc1ccc(Nc2ccc3ccccc3c2)cc1,9%,97% (active),97.5% (active),-5%,98% (active),98.5% (active),3%,98% (active),88.9% (active),-5%,98% (active),97.5% (active),-5%,96% (active),98% (active),-1%,98% (active),97.6% (active)
CC1=CC(=O)C=CC1(C)C(Cl)(Cl)Cl (stereo not given),-16%,-24%,-3.05%,-15%,-12%,-1.55%,0%,-6%,-11.6%,-44%,-10%,44.3%,-6%,2%,-0.65%,-10%,-22%,1%
CCCN(CCC)C(=O)c1ccc(C)cc1,1%,21%,4.3%,2%,5%,97.9% (active),2%,5%,0.05%,3%,24%,-17.1%,3%,28%,2.9%,-3%,17%,7.2%
Cn1ccc(=Nc2ccc(NC(=O)c3ccc(N=c4ccn(C)c5ccc([N+](=O)[O-])cc45)cc3)cc2)cc1,86% (active),98% (active),79.7% (active),80% (active),98% (active),87.4% (active),92% (active),98% (active),87.3% (active),83% (active),96% (active),76.6% (active),93% (active),99% (active),87.5% (active),72% (active),95% (active),84.8% (active)
CC(C)(C)c1ccc(O)c(Br)c1,0%,-4%,90.9% (active),-38%,5%,79.8% (active),0%,2%,83.8% (active),1%,-4%,35.5%,31%,-4%,42.6%,1%,8%,86.8% (active)
CCCC[n+]1c(/C=C\c2c(OC)cc(OC)cc2OC)ccc2ccccc21,64%,97% (active),88.8% (active),61%,99% (active),90.8% (active),67%,99% (active),91.7% (active),56%,99% (active),89.7% (active),86% (active),98% (active),90.1% (active),44%,97% (active),88% (active)
CCNc1nnnn1CC,-37%,1%,-2.5%,-2%,-2%,2.1%,0%,5%,-5.35%,2%,4%,12.3%,-1%,-2%,22.9%,6%,18%,2.8%
Oc1c(Cl)cc(Cl)cc1C=NCC1CCC(CN=Cc2cc(Cl)cc(Cl)c2O)CC1 (stereo not given),60%,86% (active),87.5% (active),41%,92% (active),91% (active),67%,96% (active),90.3% (active),39%,58%,80.1% (active),73% (active),94% (active),88.4% (active),72% (active),97% (active),85.8% (active)
CCOc1ccc(NC(=O)/C(=N\N)C(C(=O)OC)c2nc3ccc(Cl)cc3[nH]c2=O)cc1 (stereo not given),-14%,-17%,-12.9%,-1%,-10%,-13.1%,-8%,-3%,-24.4%,-25%,-8%,80.2% (active),-6%,5%,-26.5%,-7%,-8%,-1.5%
COc1cc([C@@H]2c3cc4c(cc3[C@H](OC3OC5COC(c6ccccc6)OC5C(O)C3O)[C@H]3COC(=O)[C@H]23)OCO4)cc(OC)c1OC (stereo not given in full),-4%,91% (active),81.3% (active),-13%,77% (active),81% (active),18%,70% (active),76.3% (active),12%,56%,63%,5%,82% (active),77.5% (active),-4%,91% (active),81% (active)
CC12CCC(O)CC1=CCC1C2CCC2(C)C3=NN=CC3CC12 (stereo not given),38%,99% (active),96.6% (active),16%,100% (active),99.4% (active),35%,100% (active),98.5% (active),7%,100% (active),99.2% (active),31%,100% (active),99.3% (active),50%,100% (active),99.5% (active)
Oc1ccc(Br)cc1Sc1cc(Br)ccc1O,6%,99% (active),87.9% (active),28%,99% (active),99.7% (active),26%,100% (active),99.7% (active),14%,98% (active),99.4% (active),16%,99% (active),99.2% (active),53%,99% (active),99.5% (active)
CCCCCCCCCCCCCCCC[N+](C)(C)C,53%,94% (active),91.3% (active),45%,87% (active),93.1% (active),93% (active),97% (active),,82% (active),97% (active),,97% (active),96% (active),,30%,84% (active),91.7% (active)
CC1=C(C2=C(C)C(=O)C(=O)c3cc(C)ccc32)c2ccc(C)cc2C(=O)C1=O,89% (active),98% (active),86.7% (active),95% (active),99% (active),91.5% (active),98% (active),99% (active),91.8% (active),,,,98% (active),99% (active),90.9% (active),97% (active),99% (active),91% (active)
Cc1ccc(Nc2n[nH]c(=S)s2)cc1F,37%,90% (active),85.8% (active),46%,93% (active),78.2% (active),8%,79% (active),,49%,80% (active),,28%,80% (active),,27%,84% (active),77.2% (active)
N#Cc1ccc(Br)cc1[N+](=O)[O-],45%,64%,91.2% (active),41%,63%,93.2% (active),74% (active),100% (active),,90% (active),100% (active),,87% (active),100% (active),,33%,61%,92% (active)
C1=C(c2ccccc2)c2ccccc2C1,0%,29%,75.2% (active),-23%,17%,63.4%,-13%,12%,48%,,,,-12%,18%,58.9%,5%,57%,49.9%
